Among the data in PubChem BioAssay (NCATS) are Potency values, retold here.

Inconclusive results are not listed. Active and inactive are the calls of the source.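 The calls were made as follows: active = compounds whose dose-response curve shows a full or clear partial loss of cell viability, called from curve shape rather than a numeric limit; inconclusive = weak partial curves or an effect only at the top dose; inactive = no dose-dependent loss of viability.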
Potency is read from the fitted curve at half-maximal effect.

This test in a line: Cell Viability - Hek293 (AID 427).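 Also: cells exposed to compound for 40 hours at 37 °C before reading.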 The conditions noted are these: qHTS. The source says: NIH Chemical Genomics Center [NCGC]
NIH Molecular Libraries Screening Centers Network [MLSCN]
National Institutes of Environmental Health Sciences [NIEHS]
National Toxicology Program [NTP]
We have developed a 1536-well cell-based assay for quantitative high throughput screening (qHTS) against a number of cell lines to determine in vitro cytotoxicity of small molecules. This particular assay uses the Hek 293 cell line which is derived from human embryonic kidney cells (transformed with adenovirus).
NCGC Assay Protocol Summary:
The CellTiter-Glo luminescent cell viability assay (Promega) is a homogeneous method to measure the number of viable cells in culture. The end point readout of this assay is based on quantitation of intracellular ATP, an indicator of metabolic activity, using the luciferase reaction. Luciferase catalyzes the oxidation of beetle Luciferin to oxyluciferin and light in the presence of ATP. The luminescent signal is proportional to amount of ATP present.
Using the CellTiter-Glo luminescent cell viability assay, the amount of cellular ATP was measured in the Hek293 cell line with complete culture medium following compound treatment for 40 hours. The assay was performed in opaque white Kalypsys 1536-well plates. In the screen, tamoxifen and doxorubicin were used as positive controls. Library compounds were measured for their ability to cause acute toxicity in the cell line, as reflected by a decrease in intracellular ATP levels, in a concentration-dependent manner. Data were normalized to the controls for basal activity (DMSO only) and 100% inhibition (100 uM tamoxifen). AC50 values were determined from concentration-response data modeled with the standard Hill equation.
qHTS protocol fo CellTiter Glo Hek 293 cellular assay
[Step] [Parameter] [Value] [Description]
2. Time; 5 hr; 37 °C incubation
4. Controls; 23 nL; Tamoxifen 0.34 uM to 100 uM & Doxorubicin 0.02 nM to 100 uM
5. Time; 40 hr; 37 °C incubation
6. Reagent; 5 uL; CellTiter Glo reagent
7. Time; 20 min; Room Temperature
8. Detection; Luminescence; Viewlux plate reader
Keywords: cell viability, cytotoxicity, Hek293 cell line, luminescence, NTPHTS, NTPHTS_NCGC, NIEHS, EPA, DSSTox, MLSMR, MLSCN, NIH Roadmap, qHTS, NCGC
Take `CCCCCCCCCCCCCCCC[n+]1ccccc1`: the Potency was 54.4 µM (active). `CC(C)C(C)(C)C(C)(C)C(C)(C)S`: the Potency was > 92 µM (inactive).

For `CC(=O)OC/C=C(C)/C=C/C=C(C)/C=C/C1=C(C)CCCC1(C)C`, the Potency is > 92 µM (inactive). For `O=C(Oc1ccccc1)c1ccccc1O` the value was > 92 µM (inactive); for `CCCCC(CC)COC(=O)c1ccccc1C(=O)O` (centres undefined), > 92 µM (inactive). For `O=C(c1ccccc1)c1ccccc1` the value was > 92 µM (inactive); for `C1=CC2C3C=CC(C3)C2C1` (centres undefined), > 92 µM (inactive); for `Oc1ccccc1`, > 92 µM (inactive). `O=C(NO)c1ccccc1`: the Potency is > 92 µM (inactive). For `CCCC(=O)c1cc(O)c(O)cc1O` the value was > 92 µM (inactive); for `COc1cc(C=O)ccc1O`, > 92 µM (inactive). The result for `Brc1ccccc1-c1ccccc1` reads > 92 µM (inactive); that for `CC(C)(c1ccc(O)cc1)c1ccc(O)cc1`, > 92 µM (inactive). For `Nc1ccc(O)cc1` the value was 47.3 µM (active); for `Cc1ccc(O)cc1`, > 92 µM (inactive); for `Cc1cc(C(C)(C)C)c(O)c(C(C)(C)C)c1`, > 92 µM (inactive).

`Nc1cccc2c(N)cccc12`: the Potency is > 92 µM (inactive). For `c1ccc2occc2c1` the value was > 92 µM (inactive). For `OCc1c[nH]c2ccccc12` the value was > 92 µM (inactive).
